Assay results as given in the supplement of paper PMC10849652.
Targets with a hit are over-represented here; the source holds about 7,900 in all. About 0.6% of all pairs of compound and target were hits. Unmarked numbers belong to inactive results.

Key:
Test in all cases: log2 fold change, soluble protein after heating vs DMSO (PISA); higher = thermal stabilisation; K562 cells, 10 uM, 30 min; active = over 0.2 and 3.5 SD of the protein, either way, in both replicates (recomputed)
[1] = compound: CC[C@@H]1C(=O)N(C)c2cnc(Nc3ccc(C(=O)NC4CCN(C)CC4)cc3OC)nc2N1C1CCCC1
Outline: (§1)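 Quantification of soluble protein used TMTpro 16plex LC-MS/MS, with channel sums equalised. Samples were the supernatant after 21,000xg for 90 min of pooled aliquots from K562 cells (2×10^6 cells/mL) treated with 10 μM compound for 30 min, heated for 3 min over 48°C-58°C, and extracted in PBS with 0.5% NP-40 at 4°C. Values, from duplicates, describe thermal stability against control samples on a log2 fold-change scale.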

volasertib = compound: CC[C@@H]1C(=O)N(C)c2cnc(Nc3ccc(C(=O)N[C@H]4CC[C@H](N5CCN(CC6CC6)CC5)CC4)cc3OC)nc2N1C(C)C [volasertib]
Outline: as §1

[2] = compound: CC[C@H](C)N1C=C(C2=C(C=C(C=C21)C3=CN=C(C=C3)N4CCNCC4)C(=O)NCC5=C(C=C(NC5=O)C)C)C
Outline: as §1

epoxomicin = compound: CC[C@H](C)[C@@H](C(=O)N[C@@H]([C@@H](C)O)C(=O)N[C@@H](CC(C)C)C(=O)[C@]1(CO1)C)NC(=O)[C@H]([C@@H](C)CC)N(C)C(=O)C [epoxomicin]
Outline: as §1

[3] = compound: CCn1c(C(=O)N(C2CC2)C2CC2)cc2c3c(ncn3C)c(Nc3cc(C)n(C)n3)nc21
Outline: as §1

[4] = compound: CCn1cc(-c2ccnc3[nH]c(-c4cccc(CN(C)C)c4)cc23)c(-c2ccc(NC(=O)N(C)C)cc2)n1
Outline: as §1

[5] = compound: CN(C)CC(=O)Nc1ccc2[nH]c(=O)c3ccccc3c2c1
Outline: as §1

rosiglitazone = compound: CN(CCOC1=CC=C(C=C1)C[C@H]2C(=O)NC(=O)S2)C3=CC=CC=N3 (racemic) [rosiglitazone]
Outline: as §1

[6] = compound: CN1C2=C(C3=C1C(=O)N(N=C3)CC4=CC(=CC=C4)N)SC(=C2)S(=O)C
Outline: as §1

[7] = compound: CN1CCC(CNc2ccc3ncc(-c4cccc(OC(F)(F)F)c4)n3n2)CC1
Outline: as §1

UniProt P30626, sequence (P30626 whole entry, looked up): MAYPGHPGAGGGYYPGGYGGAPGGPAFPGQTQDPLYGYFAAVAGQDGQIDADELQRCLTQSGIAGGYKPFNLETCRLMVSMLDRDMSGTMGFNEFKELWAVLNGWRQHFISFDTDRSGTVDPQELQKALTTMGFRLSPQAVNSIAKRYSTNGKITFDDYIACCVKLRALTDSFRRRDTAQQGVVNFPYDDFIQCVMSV
UniProt Q9UHB9, sequence (Q9UHB9 whole entry, looked up): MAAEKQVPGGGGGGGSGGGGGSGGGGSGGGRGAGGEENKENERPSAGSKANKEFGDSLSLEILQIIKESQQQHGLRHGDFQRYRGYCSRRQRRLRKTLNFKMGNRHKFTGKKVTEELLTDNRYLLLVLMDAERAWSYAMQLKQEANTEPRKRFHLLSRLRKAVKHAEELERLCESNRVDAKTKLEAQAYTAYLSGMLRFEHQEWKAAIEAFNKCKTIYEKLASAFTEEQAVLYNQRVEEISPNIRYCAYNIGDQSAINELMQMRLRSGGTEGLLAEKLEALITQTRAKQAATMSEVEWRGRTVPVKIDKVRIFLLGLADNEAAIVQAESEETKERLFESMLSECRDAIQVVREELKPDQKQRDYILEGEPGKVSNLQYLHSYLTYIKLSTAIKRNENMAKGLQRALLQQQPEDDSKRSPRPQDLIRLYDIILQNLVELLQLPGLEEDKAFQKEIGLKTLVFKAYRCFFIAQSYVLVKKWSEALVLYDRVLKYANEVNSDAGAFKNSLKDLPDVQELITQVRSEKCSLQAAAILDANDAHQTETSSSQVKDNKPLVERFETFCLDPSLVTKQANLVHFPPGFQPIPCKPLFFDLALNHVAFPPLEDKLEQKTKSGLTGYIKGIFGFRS
UniProt Q9BSF4, sequence (Q9BSF4 whole entry, looked up): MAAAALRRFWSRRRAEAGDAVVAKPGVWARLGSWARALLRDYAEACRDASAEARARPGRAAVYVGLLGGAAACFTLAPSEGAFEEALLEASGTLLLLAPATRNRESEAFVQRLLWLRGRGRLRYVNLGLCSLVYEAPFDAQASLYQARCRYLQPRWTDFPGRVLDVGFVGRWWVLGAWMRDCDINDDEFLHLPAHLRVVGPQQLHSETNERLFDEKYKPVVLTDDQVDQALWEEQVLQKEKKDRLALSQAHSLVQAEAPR
UniProt Q9H2G2, sequence (Q9H2G2 whole entry, looked up): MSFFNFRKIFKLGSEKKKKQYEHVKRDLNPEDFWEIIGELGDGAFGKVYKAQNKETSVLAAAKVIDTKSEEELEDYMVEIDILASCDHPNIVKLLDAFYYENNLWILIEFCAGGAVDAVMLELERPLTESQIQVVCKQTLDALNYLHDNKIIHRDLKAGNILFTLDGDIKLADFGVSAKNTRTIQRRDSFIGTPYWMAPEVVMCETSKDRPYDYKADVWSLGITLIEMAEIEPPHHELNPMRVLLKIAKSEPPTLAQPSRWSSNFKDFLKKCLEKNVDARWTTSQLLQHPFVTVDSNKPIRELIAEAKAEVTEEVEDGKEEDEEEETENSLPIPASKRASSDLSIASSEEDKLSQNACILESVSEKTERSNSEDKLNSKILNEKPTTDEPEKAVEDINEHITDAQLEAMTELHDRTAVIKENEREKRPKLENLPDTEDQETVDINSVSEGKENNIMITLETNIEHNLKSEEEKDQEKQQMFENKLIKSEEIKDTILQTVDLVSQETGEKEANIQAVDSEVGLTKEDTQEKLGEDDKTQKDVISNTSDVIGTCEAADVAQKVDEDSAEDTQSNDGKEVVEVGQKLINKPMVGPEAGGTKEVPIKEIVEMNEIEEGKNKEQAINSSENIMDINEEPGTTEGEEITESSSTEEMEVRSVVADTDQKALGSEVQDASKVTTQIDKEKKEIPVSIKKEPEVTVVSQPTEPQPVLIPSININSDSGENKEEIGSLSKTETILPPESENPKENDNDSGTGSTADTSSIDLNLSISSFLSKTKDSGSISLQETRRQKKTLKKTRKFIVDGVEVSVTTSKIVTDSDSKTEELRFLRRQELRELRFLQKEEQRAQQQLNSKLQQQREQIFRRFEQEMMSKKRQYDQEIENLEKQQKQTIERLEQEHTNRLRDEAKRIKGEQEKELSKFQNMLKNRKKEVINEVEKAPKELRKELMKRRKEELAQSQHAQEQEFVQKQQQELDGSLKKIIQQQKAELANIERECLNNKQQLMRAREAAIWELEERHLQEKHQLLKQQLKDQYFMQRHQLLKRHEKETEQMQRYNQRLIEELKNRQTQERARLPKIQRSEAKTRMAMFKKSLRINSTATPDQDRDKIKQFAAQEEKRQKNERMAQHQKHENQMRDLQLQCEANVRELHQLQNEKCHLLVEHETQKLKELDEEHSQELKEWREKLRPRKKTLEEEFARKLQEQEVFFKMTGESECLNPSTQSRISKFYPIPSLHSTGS
UniProt Q9P016, sequence (Q9P016 whole entry, looked up): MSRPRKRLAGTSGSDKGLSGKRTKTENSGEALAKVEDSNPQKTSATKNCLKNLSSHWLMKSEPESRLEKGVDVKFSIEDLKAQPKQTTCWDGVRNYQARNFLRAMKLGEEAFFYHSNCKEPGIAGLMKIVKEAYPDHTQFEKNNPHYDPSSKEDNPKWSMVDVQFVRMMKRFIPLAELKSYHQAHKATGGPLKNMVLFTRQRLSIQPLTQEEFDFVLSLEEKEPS
UniProt A6NHR9, sequence (A6NHR9 whole entry, looked up): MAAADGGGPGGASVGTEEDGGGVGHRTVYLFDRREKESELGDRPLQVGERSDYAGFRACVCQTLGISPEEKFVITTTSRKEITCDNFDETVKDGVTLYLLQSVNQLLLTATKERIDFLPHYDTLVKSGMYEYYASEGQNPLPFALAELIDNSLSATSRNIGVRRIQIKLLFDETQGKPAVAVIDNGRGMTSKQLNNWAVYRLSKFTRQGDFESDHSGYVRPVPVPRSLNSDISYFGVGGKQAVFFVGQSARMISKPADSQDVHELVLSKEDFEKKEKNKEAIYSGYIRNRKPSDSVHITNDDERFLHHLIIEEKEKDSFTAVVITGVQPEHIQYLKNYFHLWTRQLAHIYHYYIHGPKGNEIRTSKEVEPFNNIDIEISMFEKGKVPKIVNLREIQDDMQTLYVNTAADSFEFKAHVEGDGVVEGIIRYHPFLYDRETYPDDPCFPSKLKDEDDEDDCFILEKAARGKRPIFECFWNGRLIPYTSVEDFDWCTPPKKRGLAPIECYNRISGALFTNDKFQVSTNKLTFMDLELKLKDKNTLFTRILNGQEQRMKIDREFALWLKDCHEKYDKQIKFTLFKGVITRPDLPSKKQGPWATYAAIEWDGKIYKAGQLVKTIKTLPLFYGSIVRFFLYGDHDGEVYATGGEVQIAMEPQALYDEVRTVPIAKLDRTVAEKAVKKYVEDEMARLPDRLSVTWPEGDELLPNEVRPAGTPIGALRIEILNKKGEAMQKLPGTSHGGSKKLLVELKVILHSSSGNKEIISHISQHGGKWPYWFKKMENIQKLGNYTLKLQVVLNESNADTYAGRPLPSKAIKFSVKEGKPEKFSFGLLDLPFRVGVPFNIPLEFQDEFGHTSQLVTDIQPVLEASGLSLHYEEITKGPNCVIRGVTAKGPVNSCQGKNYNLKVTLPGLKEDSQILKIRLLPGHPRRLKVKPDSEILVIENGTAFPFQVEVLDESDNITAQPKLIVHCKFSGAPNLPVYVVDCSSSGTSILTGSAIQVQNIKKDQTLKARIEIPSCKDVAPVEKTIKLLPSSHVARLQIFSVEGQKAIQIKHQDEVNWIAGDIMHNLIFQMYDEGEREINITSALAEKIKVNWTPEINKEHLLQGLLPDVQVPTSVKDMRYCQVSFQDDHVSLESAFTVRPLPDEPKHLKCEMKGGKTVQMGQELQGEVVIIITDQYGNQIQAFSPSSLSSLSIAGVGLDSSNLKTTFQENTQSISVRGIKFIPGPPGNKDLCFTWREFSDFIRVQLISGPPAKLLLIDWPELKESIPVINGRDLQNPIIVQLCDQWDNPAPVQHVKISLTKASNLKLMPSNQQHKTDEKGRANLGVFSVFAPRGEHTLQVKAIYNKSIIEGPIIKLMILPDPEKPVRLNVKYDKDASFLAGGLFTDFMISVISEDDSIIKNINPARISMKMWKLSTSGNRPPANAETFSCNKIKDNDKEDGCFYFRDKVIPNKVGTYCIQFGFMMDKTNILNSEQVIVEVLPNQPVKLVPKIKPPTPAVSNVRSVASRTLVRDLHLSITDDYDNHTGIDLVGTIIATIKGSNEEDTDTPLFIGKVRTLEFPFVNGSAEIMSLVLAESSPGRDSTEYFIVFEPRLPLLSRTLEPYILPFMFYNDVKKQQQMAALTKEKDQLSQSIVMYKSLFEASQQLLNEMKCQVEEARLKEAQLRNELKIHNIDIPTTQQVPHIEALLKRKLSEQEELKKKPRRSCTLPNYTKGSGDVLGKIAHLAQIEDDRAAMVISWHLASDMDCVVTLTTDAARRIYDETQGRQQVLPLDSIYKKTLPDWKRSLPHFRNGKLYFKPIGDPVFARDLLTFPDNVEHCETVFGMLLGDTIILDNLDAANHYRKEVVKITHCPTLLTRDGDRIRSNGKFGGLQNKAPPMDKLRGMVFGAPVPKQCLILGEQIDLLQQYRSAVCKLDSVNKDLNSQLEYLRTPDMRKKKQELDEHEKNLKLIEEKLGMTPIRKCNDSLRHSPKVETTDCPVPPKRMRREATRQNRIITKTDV
UniProt P56962, sequence (P56962 whole entry, looked up): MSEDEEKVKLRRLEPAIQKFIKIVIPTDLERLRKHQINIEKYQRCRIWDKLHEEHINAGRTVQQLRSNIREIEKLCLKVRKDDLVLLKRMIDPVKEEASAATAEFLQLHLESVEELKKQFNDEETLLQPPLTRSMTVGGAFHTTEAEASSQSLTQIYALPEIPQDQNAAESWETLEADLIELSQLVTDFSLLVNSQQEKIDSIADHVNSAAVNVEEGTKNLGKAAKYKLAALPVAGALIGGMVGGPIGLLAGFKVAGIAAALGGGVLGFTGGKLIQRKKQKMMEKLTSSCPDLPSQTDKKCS
UniProt P62318, sequence (P62318 whole entry, looked up): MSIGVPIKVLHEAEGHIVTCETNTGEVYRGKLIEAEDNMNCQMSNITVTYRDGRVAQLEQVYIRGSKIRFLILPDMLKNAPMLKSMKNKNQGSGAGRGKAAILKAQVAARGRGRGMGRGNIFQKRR

Row | Target | log2 fold change [1] | log2 fold change (volasertib) | log2 fold change [2] | log2 fold change (epoxomicin) | log2 fold change [3] | log2 fold change [4] | log2 fold change [5] | log2 fold change (rosiglitazone) | log2 fold change [6] | log2 fold change [7]
1 | SUPT16H (UniProt Q9Y5B9) | -0.426 | -0.363 | 0.095 | 0.085 | -0.108 | -0.089 | 0.285 | 0.073 | -0.02 | -0.198
2 | ST6GAL1 (UniProt P15907) | -0.221 (active) | -0.257 | 0.003 | -0.066 | 0.019 | 0.01 | 0.041 | 0.058 | -0.057 | -0.149
3 | STXBP2 isoform 3 (UniProt Q15833) | -0.015 | -0.217 | 0.138 | -0.006 | -0.083 | -0.025 | 0.02 | 0.096 | 0.116 | -0.072
4 | TJP2 isoform 7 (UniProt Q9UDY2) | -0.128 | -0.298 | -0.018 | 0.01 | -0.041 | -0.083 | 0.015 | 0.07 | -0.021 | -0.094
5 | TIMM29 (UniProt Q9BSF4) | 0.044 | -0.071 | 0.019 | -0.013 | 0.027 | -0.035 | 0 | -0.016 | -0.103 | 0.062
6 | STX17 (UniProt P56962) | -0.273 | -0.357 (active) | -0.06 | 0.062 | -0.067 | 0.011 | -0.02 | 0.089 | -0.126 | -0.278
7 | STAT5B (UniProt P51692) | -0.221 | -0.333 | 0.36 | 0.004 | -0.037 | 0.052 | 0.105 | -0.003 | -0.063 | -0.045
8 | SURF2 (UniProt Q15527) | -0.002 | -0.046 | 0.014 | 0.04 | -0.008 | -0.078 | 0.037 | 0 | -0.043 | 0.024
9 | THRAP3 (UniProt Q9Y2W1) | 0.03 | 0.098 | -0.137 | -0.093 | -0.013 | 0.101 | -0.026 | -0.007 | 0.025 | -0.058
10 | TIPRL (UniProt O75663) | -0.061 | -0.23 (active) | 0.072 | 0.025 | -0.012 | -0.057 | 0.032 | 0.085 | 0.021 | -0.214
11 | SNX9 (UniProt Q9Y5X1) | -0.125 | -0.309 (active) | 0.04 | -0.02 | -0.018 | -0.021 | -0.006 | 0.025 | 0.009 | -0.137
12 | SMCHD1 (UniProt A6NHR9) | 0.009 | -0.326 | 0.098 | -0.189 | -0.015 | -0.085 | 0.032 | -0.118 | -0.023 | -0.144
13 | SQSTM1 (UniProt Q13501) | -0.09 | -0.204 | 0.021 | -0.056 | 0.041 | -0.112 | 0.042 | 0.012 | 0.043 | -0.022
14 | SLK isoform 2 (UniProt Q9H2G2) | -0.095 | -0.161 | 0.05 | 0.052 | -0.002 | -0.271 (active) | -0.016 | 0.041 | -0.022 | -0.152
15 | TBC1D15 isoform 3 (UniProt Q8TC07) | -0.221 | -0.485 (active) | 0.04 | 0.004 | -0.081 | -0.024 | 0.031 | 0.05 | 0.018 | -0.241 (active)
16 | SRI (UniProt P30626) | 0.008 | -0.111 | -0.013 | 0.393 (active) | 0.09 | -0.058 | 0.009 | 0.003 | -0.071 | 0.126
17 | SLC30A7 (UniProt Q8NEW0) | 0.016 | -0.074 | -0.041 | -0.034 | -0.007 | 0.032 | 0.014 | 0.053 | -0.05 | 0.091
18 | SP100 isoform 4 (UniProt P23497) | -0.021 | -0.065 | 0.012 | -0.006 | 0.023 | 0.056 | -0.045 | -0.009 | -0.059 | -0.064
19 | TBC1D10B (UniProt Q4KMP7) | -0.108 | -0.114 | 0.025 | 0.019 | 0.022 | 0.004 | -0.005 | 0.015 | -0.053 | -0.185
20 | SNRPD3 (UniProt P62318) | 0.194 | 0.134 | -0.058 | -0.037 | 0.005 | 0.058 | -0.07 | -0.047 | 0.001 | 0.198
21 | SRP68 (UniProt Q9UHB9) | -0.077 | -0.487 (active) | 0.079 | 0.094 | -0.093 | -0.024 | 0.019 | 0.048 | 0.133 | -0.18
22 | SRSF3 (UniProt P84103) | 0.198 | 0.313 | -0.075 | -0.213 | 0.028 | 0.189 | -0.139 | -0.115 | 0.18 | 0.233
23 | SRSF9 (UniProt Q13242) | 0.189 | 0.414 | -0.004 | -0.421 | 0.097 | 0.323 | -0.106 | -0.07 | 0.506 | 0.364
24 | TLK2 isoform 2 (UniProt Q86UE8) | -0.015 | -0.112 | 0.029 | -0.01 | 0.057 | -0.024 | -0.012 | 0.014 | -0.039 | -0.054
25 | SSB (UniProt P05455) | -0.154 | -0.131 | 0.083 | -0.011 | 0.015 | 0.04 | -0.012 | 0.044 | -0.001 | -0.194
26 | SLIRP (UniProt Q9GZT3) | 0.05 | 0.343 | -0.093 | 0.302 | 0.015 | 0.02 | 0.08 | 0.058 | 0.092 | 0.06
27 | THYN1 (UniProt Q9P016) | 0.059 | 0.09 | 0.048 | 0.016 | 0.072 | -0.04 | -0.004 | 0.001 | -0.09 | 0.09
